Laboratory results reported in PubChem BioAssay (NCATS).
Results filed as inconclusive are left out. Where a call stands in place of a potency, no number is given. Activity calls are given as the source filed them. Calls come from the whole dose curve; as a rule, active = well fitted inhibition curve with a large enough effect; inconclusive = small, poorly fitted or top-dose-only effect; inactive = flat fitted curve, though single readings scatter.

Assays:
Assay in all cases: qHTS profiling for inhibitors of Plasmodium falciparum proliferation (AID 504749); note: nearly all actives have a fitted effect of over 60% in size
Conditions in all cases: P. falciparum in erythrocytes, SYBR Green DNA, 72 h; series mostly up to 28.7 µM
CP260 = test system: CP260
How it was run: (§1)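 Fluorescence of SYBR Green-bound parasite DNA, read at 485/535 nm, served as the growth measure. Infected erythrocytes were cultured with compound 72 h; artemisinin (0.29 uM) and DMSO wells defined the normalization range.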

CP262 = test system: CP262
How it was run: as §1

CP265 = test system: CP265
How it was run: as §1

CP268 = test system: CP268
How it was run: as §1

CP269 = test system: CP269
How it was run: as §1

CP286 = test system: CP286
How it was run: as §1

CP291 = test system: CP291
How it was run: as §1

CP297 = test system: CP297
How it was run: as §1

CP305 = test system: CP305
How it was run: as §1

CP266 = test system: CP266
How it was run: as §1
Potency is the fitted concentration of half-maximal effect.

Row | SMILES | Potency (CP260) | Potency (CP262) | Potency (CP265) | Potency (CP268) | Potency (CP269) | Potency (CP286) | Potency (CP291) | Potency (CP297) | Potency (CP305) | Potency (CP266)
1 | CCC(O)c1ccccc1 (stereo unspecified) | inactive | inactive | inactive | inactive | inactive | inactive | inactive | inactive | inactive | 
2 | CCN(CC)CCCC(C)Nc1cc(/C=C/c2ccccc2Cl)nc2cc(Cl)ccc12 (stereo unspecified) | 2 µM (active) |  | 2.82 µM (active) | 4.26 µM (active) | 3.38 µM (active) | 1.12 µM (active) | 2.13 µM (active) | 7.57 µM (active) |  | 
3 | CC12CCC(C[N+](C)(CCC[N+](C)(C)C)C1)C2(C)C (stereo unspecified) | inactive |  | inactive | inactive | inactive | inactive | inactive | inactive | inactive | inactive
4 | CCCCCCCCCCCCCCCCOCCOCCOCCOCCOCCOCCOCCOCCOCCOCCOCCOCCOCCOCCOCCOCCOCCOCCOCCOCCO | 11.2 µM (active) | inactive |  |  |  |  |  |  | 12 µM (active) | inactive
5 | OCCCNc1ccccc1 | inactive | inactive | inactive | inactive | inactive | inactive | inactive | inactive | inactive | 
6 | C[Si](C)(C)O[Si](C)(C)C | inactive |  | inactive | inactive | inactive | inactive | inactive | inactive | inactive | 
7 | O=[n+]1ccn([O-])c2ccccc21 |  | inactive | inactive | inactive | inactive | inactive | inactive | inactive | inactive | inactive
8 | CC[C@H]1OC(=O)[C@H](C)[C@@H](O[C@H]2C[C@@](C)(OC)[C@@H](O)[C@H](C)O2)C(C)[C@@H](O[C@@H]2O[C@H](C)C[C@H](N(C)C)[C@@H]2O)[C@](C)(OC)C[C@@H](C)C(=O)[C@H](C)[C@@H](O)[C@]1(C)O (stereo partly specified) | 5.62 µM (active) |  | inactive | inactive | inactive | 8.91 µM (active) | inactive |  | inactive | inactive
9 | O.O.O.O.O.O.O.O=S(=O)([O-])[O-].[Co+2] | 10 µM (active) |  | 11.2 µM (active) |  | 7.57 µM (active) | 10 µM (active) | 9.53 µM (active) |  | 6.75 µM (active) | 
10 | C(=C\c1ccncc1)/c1ccccc1 | inactive |  | inactive | inactive | inactive | inactive |  | inactive | inactive | inactive
11 | Cc1cccc(C)c1NC(=O)C1CCCCN1C (stereo unspecified) | inactive | inactive | inactive | inactive | inactive | inactive | inactive |  | inactive | 
12 | O=C(Nc1ccc(O)cc1)c1ccccc1O | inactive | inactive |  | inactive | inactive | inactive | inactive | inactive | inactive | inactive
13 | O=C(O)CCCC/C=C(\c1ccccc1)c1cccnc1 | inactive | inactive | inactive | inactive | inactive | inactive | inactive |  | inactive | 
14 | COc1cc(NCCCC(C)N)c2ncccc2c1 (stereo unspecified) | 8.91 µM (active) | 6.75 µM (active) | 8.91 µM (active) | 6.75 µM (active) | 7.57 µM (active) | 1.41 µM (active) |  | 8.49 µM (active) | 6.75 µM (active) | 
15 | O=C(O)[C@H]1C(=CCO)O[C@H]2CC(=O)N12 | inactive | inactive | inactive | inactive | inactive | inactive | inactive | inactive | inactive | 
16 | O=P(O)(O)CP(=O)(O)O | inactive | inactive |  |  | inactive | inactive | inactive | inactive | inactive | inactive
17 | CCCCCCOC(=O)c1cccnc1 | inactive | inactive | inactive | inactive | inactive | inactive | inactive | inactive | inactive | 
18 | CCCCC | inactive |  | inactive | inactive | inactive | inactive | inactive | inactive | inactive | inactive
19 | Cn1c(=O)c2c(ncn2CCOC(=O)C(C)(C)Oc2ccc(Cl)cc2)n(C)c1=O | inactive | inactive |  | inactive | inactive | inactive | inactive | inactive | inactive | inactive
20 | NC(=O)CC[C@@H]1NC(=O)[C@H](Cc2ccccc2)NC(=O)[C@H](Cc2ccc(O)cc2)NC(=O)[C@@H](N)CSSC[C@@H](C(=O)N2CCC[C@H]2C(=O)N[C@@H](CCCN=C(N)N)C(=O)NCC(N)=O)NC(=O)[C@H](CC(N)=O)NC1=O | 2.24 µM (active) | inactive |  | inactive | inactive | inactive | inactive | inactive | inactive | inactive
21 | CCCCCCCCCCCC(=O)N(CCO)CCO | inactive |  | inactive |  | inactive | inactive | inactive | inactive | inactive | inactive
22 | CCC(=O)c1ccc2c(c1)N(CCCN1CCN(CCO)CC1)c1ccccc1S2 | 10 µM (active) | 6.75 µM (active) | 8.91 µM (active) | 12 µM (active) | 9.53 µM (active) | 4.47 µM (active) | 15.1 µM (active) |  | 10.7 µM (active) | 
23 | OCCOCCOCCO | inactive | inactive | inactive |  |  | inactive |  |  |  | 

Row | SMILES | Potency (CP260) | Potency (CP262) | Potency (CP265) | Potency (CP268) | Potency (CP269) | Potency (CP286) | Potency (CP291) | Potency (CP297) | Potency (CP305) | Potency (CP266)
24 | OCC(O)CO | inactive |  | inactive | inactive | inactive | inactive | inactive | inactive | inactive | inactive
25 | CSc1nc2cc(Oc3cccc(Cl)c3Cl)c(Cl)cc2[nH]1 | 7.94 µM (active) | inactive | 2 µM (active) |  | 12 µM (active) | 10 µM (active) | 8.49 µM (active) | 12 µM (active) | 13.5 µM (active) | 
26 | CC(C)OC(=O)Nc1ccc2nc(-c3cscn3)[nH]c2c1 | inactive | inactive | inactive | inactive |  | inactive |  |  | inactive | 
27 | Cn1cc(NC(=O)c2cc(NC(=O)c3cc(NC=O)cn3C)cn2C)cc1C(=O)NCCC(=N)N | 12.6 µM (active) |  | 11.2 µM (active) | 9.53 µM (active) | 7.57 µM (active) | 3.98 µM (active) | 9.53 µM (active) |  | 8.49 µM (active) | 
28 | CC(C)(Oc1ccc(C2CCCc3ccccc32)cc1)C(=O)O (stereo unspecified) | inactive | inactive | inactive | inactive | inactive | inactive | inactive | inactive | inactive | 
29 | O=C1N=C2SCCN2C(=O)C1Cc1ccc(Cl)cc1 (stereo unspecified) |  | inactive | inactive | inactive | inactive | inactive | inactive | inactive | inactive | inactive
30 | Cc1cc(-c2ccc(N=Nc3ccc4c(S(=O)(=O)O)cc(S(=O)(=O)O)c(N)c4c3O)c(C)c2)ccc1N=Nc1ccc2c(S(=O)(=O)O)cc(S(=O)(=O)O)c(N)c2c1O |  | inactive | inactive | inactive | inactive | inactive | inactive | inactive | inactive | inactive
31 | CC(C)C1=CC2=CC[C@@H]3[C@](C)(CCC[C@@]3(C)C(=O)O)[C@H]2CC1 | inactive | inactive | inactive |  |  | inactive |  |  |  | 
32 | CS(=O)(=O)c1ccc([C@@H](O)[C@@H](COC(=O)CN)NC(=O)C(Cl)Cl)cc1 |  | inactive |  |  |  |  |  |  |  | 
33 | Oc1ccc(Cl)c2c1CCC2 | inactive | inactive | inactive | inactive | inactive | inactive | inactive |  | inactive | 
34 | C[C@H](N)C(=O)N[C@@H](C)P(=O)(O)O |  | inactive | inactive | inactive | inactive | inactive | inactive | inactive | inactive | inactive
35 | CN(C)C(=O)CCSC(SCCC(=O)O)c1cccc(/C=C/c2ccc3ccc(Cl)cc3n2)c1 (stereo unspecified) |  | inactive | inactive | inactive | inactive |  | inactive |  | inactive | inactive
36 | O=C(OCc1ccccc1)c1cccnc1 |  | inactive | inactive | inactive | inactive |  | inactive | inactive | inactive | inactive
37 | CCCCC(CC)CCC(CC(C)C)OS(=O)(=O)O (stereo unspecified) |  | inactive | inactive | inactive | inactive | inactive | inactive | inactive | inactive | inactive
38 | CC(=O)NCCCS(=O)(=O)O |  | inactive | inactive | inactive | inactive | inactive | inactive | inactive | inactive | inactive
39 | Cc1cc(-c2ccc(N=Nc3c(S(=O)(=O)O)cc4cc(S(=O)(=O)O)cc(N)c4c3O)c(C)c2)ccc1N=Nc1c(S(=O)(=O)O)cc2cc(S(=O)(=O)O)cc(N)c2c1O |  | inactive | inactive |  | inactive | inactive | inactive | inactive | inactive | inactive
40 | CN(Cc1ccccc1)Cc1ccccc1 |  | inactive | inactive | inactive | inactive | inactive | inactive | inactive | inactive | inactive
41 | OCc1ccccc1 |  | inactive |  |  |  |  |  |  |  | inactive
42 | Cc1cccc(Nc2ncccc2C(=O)O)c1C |  | inactive | inactive | inactive | inactive | inactive | inactive | inactive | inactive | inactive
43 | CO/N=C(\C(=O)N[C@@H]1C(=O)N2C(C(=O)[O-])=C(C[n+]3cccc4c3CCC4)CS[C@H]12)c1csc(N)n1 |  | inactive | inactive |  | inactive | inactive | inactive |  | inactive | inactive
44 | CC(=O)Oc1cc(C(F)(F)F)ccc1C(=O)O |  | inactive | inactive | inactive | inactive | inactive | inactive | inactive | inactive | inactive
45 | O=C(CCCN1CCN2CCCC2C1)c1ccc(F)cc1 (stereo unspecified) |  | inactive |  | inactive | inactive | inactive | inactive |  | inactive | inactive
